Targets with a hit are over-represented here; the source holds about 8,800 in all. About 0.5% of all pairs of compound and target were hits.
Assays:
Experiment in all cases: log2 fold change, soluble protein after heating vs DMSO (PISA); higher = thermal stabilisation; K562 lysate, 10 uM; active = over 0.2 and 3.5 SD of the protein, either way, in both replicates (recomputed)
[1] = compound: C#Cc1cccc(Nc2ncnc3cc(OCCOC)c(OCCOC)cc23)c1 [erlotinib]
How it was run: (§1)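 Pellets of K562 cells were dounce-homogenised in PBS pH 7.4 with 1 mM MgCl2, and the crude extract was held at 1 mg/mL protein for a 30 min treatment with 10 μM compound. Aliquots were heated for 3 min over 48°C-58°C and pooled before NP-40 was added to 0.5% at 4°C. The supernatant from 21,000xg for 90 min was quantified by TMTpro 16plex LC-MS/MS with channel sums equalised. Values are reported from duplicates as log-two fold change in thermal stability relative to solvent controls.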

[2] = compound: C/C(=N\NC(=O)C1=CC(=CC=C1)S(=O)(=O)N2CCOCC2)/C3=C(C=CC(=C3)Cl)O
How it was run: as §1

[3] = compound: C1=CC(=CC=C1C2=NC3=C(N2)C=C(C=C3)C(=O)N)OC4=CC=C(C=C4)Cl
How it was run: as §1

[4] = compound: C1=CC2=C(C=CC(=C2)/C=C\3/C(=O)NC(=NCC4=CC=CS4)S3)N=C1
How it was run: as §1

[5] = compound: C1=CC2=NC=CN=C2C=C1/C=C/3\C(=O)NC(=O)S3
How it was run: as §1

[6] = compound: C1=CC=C(C=C1)C2=NC(=C(N2)C3=CC=NC=C3)C4=CC(=C(C=C4)Cl)O
How it was run: as §1

[7] = compound: C1=CC=C2C(=C1)C3=NNC4=CC=CC(=C43)C2=O
How it was run: as §1

[8] = compound: C1CCN(C1)C(=O)NC2=CC=CC(=C2)NC3=NC=C(C(=N3)NCCC4=CN=CN4)Br
How it was run: as §1

[9] = compound: C1CN(CCC1(CC2=CC=C(C=C2)Cl)N)C3=NC=NC4=C3C=CN4
How it was run: as §1

[10] = compound: C1COCCN1CCN2C3=CC=CC=C3N=C2NC(=O)C4=CC(=CC=C4)[N+](=O)[O-] [IRAK-1-4 Inhibitor I]
How it was run: as §1

[11] = compound: C=CC(=O)N1CCC[C@@H](n2nc(-c3ccc(Oc4ccccc4)cc3)c3c(N)ncnc32)C1 [ibrutinib]
How it was run: as §1

[12] = compound: CC(=O)c1cnc2ccc(-c3cc(Cl)c(O)c(Cl)c3)nc2c1N[C@H]1CC[C@H](CN(C)C)CC1
How it was run: as §1

[13] = compound: CC(C)(C)Cn1c(N)nc2ccc(-c3[nH]c(C(C)(C)C)nc3-c3ccc(F)cc3)nc21 [ralimetinib]
How it was run: as §1

[14] = compound: CC(C)(O)CC(=O)NCCn1ccc2ncnc(Nc3ccc(Oc4cccc(C(F)(F)F)c4)c(Cl)c3)c21
How it was run: as §1

[15] = compound: CC(C)C1=C2N=C(C=C(N2N=C1)NCC3=CC=CC=C3)NCCCCCCN
How it was run: as §1

[16] = compound: CC1=C(C(CC(=O)N1)C2=CC=C(C=C2)C(F)(F)F)C(=O)NC3=C(C=C4C(=C3)C=NN4)F
How it was run: as §1

[17] = compound: CC1=C(C2=C(C=C1)C(=O)C3=CC=CC=C3N2CCCN)C
How it was run: as §1

[18] = compound: CC1=C(C=C(C=C1)NC(=O)C2=CC(=CC=C2)C(C)(C)C#N)NC3=CC4=C(C=C3)N=CN(C4=O)C
How it was run: as §1

[19] = compound: CC1=C(C=C(C=C1)NC(=O)C2=CC(=CC=C2)N(C)C)NC(=O)C3=CC=C(C=C3)O
How it was run: as §1

[20] = compound: CC1=CC=C(C=C1)SC2=C3C=C(SC3=CN=C2)C(=O)N
How it was run: as §1

Measured: log2 fold change

PRKD2 isoform 3 (UniProt Q9BZL6)
UniProt Q9BZL6, sequence (Q9BZL6 whole entry, looked up): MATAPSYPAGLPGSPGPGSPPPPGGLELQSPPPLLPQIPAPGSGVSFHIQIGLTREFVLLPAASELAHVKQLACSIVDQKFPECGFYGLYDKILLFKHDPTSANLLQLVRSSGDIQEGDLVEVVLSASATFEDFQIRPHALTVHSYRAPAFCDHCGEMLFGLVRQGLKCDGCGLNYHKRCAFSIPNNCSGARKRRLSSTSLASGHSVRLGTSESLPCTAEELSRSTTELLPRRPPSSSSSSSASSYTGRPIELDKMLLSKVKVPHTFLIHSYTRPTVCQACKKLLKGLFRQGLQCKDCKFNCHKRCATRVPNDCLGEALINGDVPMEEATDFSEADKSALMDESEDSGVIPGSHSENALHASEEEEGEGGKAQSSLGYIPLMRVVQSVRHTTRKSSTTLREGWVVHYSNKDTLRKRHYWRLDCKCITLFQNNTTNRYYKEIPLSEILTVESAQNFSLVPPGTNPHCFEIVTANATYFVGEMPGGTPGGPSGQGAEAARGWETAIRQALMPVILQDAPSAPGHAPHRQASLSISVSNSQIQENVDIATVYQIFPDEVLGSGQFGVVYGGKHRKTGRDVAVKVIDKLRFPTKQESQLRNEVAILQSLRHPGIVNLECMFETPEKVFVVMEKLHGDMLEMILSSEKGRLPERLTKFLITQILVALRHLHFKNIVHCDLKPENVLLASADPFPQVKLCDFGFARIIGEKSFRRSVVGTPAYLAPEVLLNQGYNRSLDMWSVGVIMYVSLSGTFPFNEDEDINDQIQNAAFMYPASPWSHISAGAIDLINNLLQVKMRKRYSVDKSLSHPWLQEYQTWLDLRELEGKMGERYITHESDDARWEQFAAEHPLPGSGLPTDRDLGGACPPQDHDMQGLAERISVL
inactive: [1] 0.085 | [2] -0.047 | [3] 0.031 | [4] -0.112 | [5] 0.028 | [6] 0.014 | [7] -0.037 | [8] -0.175 | [9] -0.009 | [10] 0.021 | [11] 0.026 | [12] -0.065 | [13] 0.019 | [14] -0.122 | [15] 0.045 | [16] 0.04 | [17] -0.111 | [18] -0.034 | [19] 0.046 | [20] 0.007

PRKAB2 (UniProt O43741)
UniProt O43741, sequence (O43741 whole entry, looked up): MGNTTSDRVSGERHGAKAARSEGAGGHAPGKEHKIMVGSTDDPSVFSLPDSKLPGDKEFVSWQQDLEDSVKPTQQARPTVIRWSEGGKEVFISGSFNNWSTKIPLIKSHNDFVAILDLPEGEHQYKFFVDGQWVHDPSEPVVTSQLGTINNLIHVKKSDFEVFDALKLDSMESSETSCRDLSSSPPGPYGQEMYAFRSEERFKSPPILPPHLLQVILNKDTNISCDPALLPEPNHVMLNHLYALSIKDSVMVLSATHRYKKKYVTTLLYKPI
inactive: [1] -0.032 | [2] -0.165 | [3] 0.096 | [4] -0.041 | [5] 0.031 | [6] 0.039 | [7] 0.153 | [8] 0.196 | [9] 0.042 | [10] 0.24 | [11] -0.041 | [12] -0.018 | [13] 0.093 | [14] -0.129 | [15] -0.025 | [16] 0.086 | [17] -0.066 | [18] -0.082 | [19] 0.035 | [20] -0.008

PYCR2 (UniProt Q96C36)
UniProt Q96C36, sequence (Q96C36 whole entry, looked up): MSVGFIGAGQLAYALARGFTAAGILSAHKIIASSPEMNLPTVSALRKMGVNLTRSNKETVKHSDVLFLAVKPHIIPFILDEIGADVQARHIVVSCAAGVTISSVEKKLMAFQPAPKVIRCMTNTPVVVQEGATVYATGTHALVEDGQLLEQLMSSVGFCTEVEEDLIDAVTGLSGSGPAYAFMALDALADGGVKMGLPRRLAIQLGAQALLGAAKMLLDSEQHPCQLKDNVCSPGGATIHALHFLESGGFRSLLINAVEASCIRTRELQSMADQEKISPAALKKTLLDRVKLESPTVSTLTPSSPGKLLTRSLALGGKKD
inactive: [1] -0.013 | [2] 0.014 | [3] 0.011 | [4] -0.005 | [5] -0.013 | [6] 0.003 | [7] -0.04 | [8] 0.007 | [9] 0.01 | [10] 0.031 | [11] 0.012 | [12] 0.002 | [13] -0.007 | [14] -0.032 | [15] -0.007 | [16] -0.026 | [17] 0.001 | [18] 0.013 | [19] -0.017 | [20] -0.016

POLR2G (UniProt P62487)
inactive: [1] 0.02 | [2] 0.012 | [3] 0.044 | [4] -0.005 | [5] 0.029 | [6] 0.022 | [7] 0.036 | [8] -0.002 | [9] 0.02 | [10] 0.03 | [11] -0.01 | [12] -0.001 | [13] 0.027 | [14] -0.017 | [15] -0.028 | [16] -0.015 | [17] 0.02 | [18] 0.029 | [19] -0.008 | [20] -0.01

PRPF6 (UniProt O94906)
UniProt O94906, sequence (O94906 whole entry, looked up): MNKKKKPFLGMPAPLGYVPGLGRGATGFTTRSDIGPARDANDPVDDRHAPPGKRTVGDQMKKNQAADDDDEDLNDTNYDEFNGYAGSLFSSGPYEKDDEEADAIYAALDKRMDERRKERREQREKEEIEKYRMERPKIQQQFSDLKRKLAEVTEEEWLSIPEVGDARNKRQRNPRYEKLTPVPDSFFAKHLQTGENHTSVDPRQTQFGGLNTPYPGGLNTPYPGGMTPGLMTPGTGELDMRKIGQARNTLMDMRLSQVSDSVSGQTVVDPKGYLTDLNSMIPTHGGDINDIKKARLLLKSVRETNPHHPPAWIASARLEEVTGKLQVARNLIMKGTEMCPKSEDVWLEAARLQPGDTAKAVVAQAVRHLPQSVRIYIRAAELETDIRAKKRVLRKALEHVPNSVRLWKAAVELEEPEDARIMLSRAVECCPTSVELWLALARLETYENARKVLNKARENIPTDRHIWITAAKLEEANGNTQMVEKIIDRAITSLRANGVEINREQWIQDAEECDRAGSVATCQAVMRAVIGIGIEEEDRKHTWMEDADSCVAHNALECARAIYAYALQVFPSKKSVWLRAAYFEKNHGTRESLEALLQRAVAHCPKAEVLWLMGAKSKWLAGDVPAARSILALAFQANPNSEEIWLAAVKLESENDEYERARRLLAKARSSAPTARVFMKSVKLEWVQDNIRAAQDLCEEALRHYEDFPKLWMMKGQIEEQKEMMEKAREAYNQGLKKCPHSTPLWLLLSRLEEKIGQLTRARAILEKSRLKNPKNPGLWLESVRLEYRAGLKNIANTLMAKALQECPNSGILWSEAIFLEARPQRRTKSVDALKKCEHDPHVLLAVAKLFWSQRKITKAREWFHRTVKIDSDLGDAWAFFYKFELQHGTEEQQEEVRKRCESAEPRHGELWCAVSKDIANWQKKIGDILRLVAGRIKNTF
inactive: [1] 0.018 | [2] 0.038 | [3] -0.003 | [4] -0.035 | [5] 0.001 | [6] 0.037 | [7] -0.018 | [8] -0.056 | [9] -0.032 | [10] -0.046 | [11] 0 | [12] 0 | [13] 0.038 | [14] 0.022 | [15] 0.005 | [16] -0.008 | [17] 0.001 | [18] -0.022 | [19] 0.053 | [20] 0.007

PUS1 (UniProt Q9Y606)
UniProt Q9Y606, sequence (Q9Y606 whole entry, looked up): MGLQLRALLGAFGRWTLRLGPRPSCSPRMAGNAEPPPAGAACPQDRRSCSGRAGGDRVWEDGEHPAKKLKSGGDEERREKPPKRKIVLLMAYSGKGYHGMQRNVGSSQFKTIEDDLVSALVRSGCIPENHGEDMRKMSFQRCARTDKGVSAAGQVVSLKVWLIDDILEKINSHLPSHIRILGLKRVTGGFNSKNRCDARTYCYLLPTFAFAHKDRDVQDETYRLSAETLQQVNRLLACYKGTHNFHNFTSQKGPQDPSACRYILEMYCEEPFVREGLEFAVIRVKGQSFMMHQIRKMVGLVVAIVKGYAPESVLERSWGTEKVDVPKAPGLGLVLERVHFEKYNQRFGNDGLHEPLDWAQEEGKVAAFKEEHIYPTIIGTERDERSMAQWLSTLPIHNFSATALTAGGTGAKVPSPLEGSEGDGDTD
inactive: [1] 0.033 | [2] -0.174 | [3] 0.007 | [4] 0.01 | [5] 0.024 | [6] 0.005 | [7] -0.06 | [8] 0.016 | [9] -0.021 | [10] 0.004 | [11] 0.006 | [12] 0.004 | [13] 0.013 | [14] -0.006 | [15] 0.005 | [16] -0.009 | [17] -0.032 | [18] 0.028 | [19] 0.031 | [20] -0.021

PI4KA (UniProt P42356)
UniProt P42356, sequence (P42356 whole entry, looked up): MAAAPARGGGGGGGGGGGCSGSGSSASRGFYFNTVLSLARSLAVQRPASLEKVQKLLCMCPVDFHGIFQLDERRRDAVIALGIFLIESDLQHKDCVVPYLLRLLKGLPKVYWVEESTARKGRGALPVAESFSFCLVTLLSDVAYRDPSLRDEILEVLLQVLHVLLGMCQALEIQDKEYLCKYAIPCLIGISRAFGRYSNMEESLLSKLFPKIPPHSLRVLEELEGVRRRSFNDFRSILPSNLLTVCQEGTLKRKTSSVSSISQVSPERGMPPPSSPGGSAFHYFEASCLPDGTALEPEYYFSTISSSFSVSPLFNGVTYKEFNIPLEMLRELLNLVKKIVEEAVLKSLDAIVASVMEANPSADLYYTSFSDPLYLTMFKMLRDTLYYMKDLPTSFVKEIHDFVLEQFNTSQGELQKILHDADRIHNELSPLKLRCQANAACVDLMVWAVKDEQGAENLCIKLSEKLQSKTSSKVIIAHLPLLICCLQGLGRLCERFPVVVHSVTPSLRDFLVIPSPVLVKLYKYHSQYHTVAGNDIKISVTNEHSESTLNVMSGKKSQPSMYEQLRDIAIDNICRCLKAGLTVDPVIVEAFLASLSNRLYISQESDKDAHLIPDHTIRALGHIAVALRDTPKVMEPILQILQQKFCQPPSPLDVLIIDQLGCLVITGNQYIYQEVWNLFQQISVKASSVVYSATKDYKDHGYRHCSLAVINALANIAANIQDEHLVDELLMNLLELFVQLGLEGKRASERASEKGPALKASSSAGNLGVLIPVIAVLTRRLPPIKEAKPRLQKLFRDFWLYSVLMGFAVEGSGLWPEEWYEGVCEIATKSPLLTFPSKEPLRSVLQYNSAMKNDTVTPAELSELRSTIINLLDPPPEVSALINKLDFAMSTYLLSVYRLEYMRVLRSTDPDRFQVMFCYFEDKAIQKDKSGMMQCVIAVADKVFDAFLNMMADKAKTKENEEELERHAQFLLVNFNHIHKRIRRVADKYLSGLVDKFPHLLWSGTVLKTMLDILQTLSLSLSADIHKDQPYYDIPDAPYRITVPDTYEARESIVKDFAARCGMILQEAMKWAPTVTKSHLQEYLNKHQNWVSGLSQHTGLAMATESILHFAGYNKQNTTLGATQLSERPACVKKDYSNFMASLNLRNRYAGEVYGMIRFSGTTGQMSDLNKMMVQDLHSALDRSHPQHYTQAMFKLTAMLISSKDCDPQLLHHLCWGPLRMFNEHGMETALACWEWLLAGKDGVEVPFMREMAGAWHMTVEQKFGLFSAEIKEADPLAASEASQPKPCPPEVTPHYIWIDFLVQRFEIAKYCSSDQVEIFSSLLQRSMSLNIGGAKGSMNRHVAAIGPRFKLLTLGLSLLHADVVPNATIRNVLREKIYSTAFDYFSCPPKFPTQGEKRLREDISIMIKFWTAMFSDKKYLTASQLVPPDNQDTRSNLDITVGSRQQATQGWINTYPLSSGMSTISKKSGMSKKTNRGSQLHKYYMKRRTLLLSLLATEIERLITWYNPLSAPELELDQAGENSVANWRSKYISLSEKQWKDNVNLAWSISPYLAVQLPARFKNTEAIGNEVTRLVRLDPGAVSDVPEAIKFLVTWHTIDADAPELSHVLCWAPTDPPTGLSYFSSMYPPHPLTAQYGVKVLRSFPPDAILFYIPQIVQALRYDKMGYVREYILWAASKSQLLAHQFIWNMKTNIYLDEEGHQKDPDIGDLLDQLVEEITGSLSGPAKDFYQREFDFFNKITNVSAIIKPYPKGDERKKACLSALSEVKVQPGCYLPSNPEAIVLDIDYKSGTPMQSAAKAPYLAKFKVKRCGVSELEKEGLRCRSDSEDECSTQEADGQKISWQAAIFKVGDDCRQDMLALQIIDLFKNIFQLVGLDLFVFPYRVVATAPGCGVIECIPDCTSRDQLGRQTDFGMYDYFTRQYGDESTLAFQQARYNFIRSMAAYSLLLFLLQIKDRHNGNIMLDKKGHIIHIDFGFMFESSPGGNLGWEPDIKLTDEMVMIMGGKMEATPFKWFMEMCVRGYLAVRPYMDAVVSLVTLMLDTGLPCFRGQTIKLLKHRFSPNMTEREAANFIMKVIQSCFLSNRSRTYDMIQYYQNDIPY
inactive: [1] 0.018 | [2] -0.014 | [3] -0.055 | [4] 0.035 | [5] 0.075 | [6] -0.028 | [7] -0.027 | [8] -0.021 | [9] 0.02 | [10] -0.003 | [11] 0.012 | [12] 0.119 | [13] 0.011 | [14] -0.073 | [15] -0.045 | [16] 0 | [17] -0.039 | [18] 0.032 | [19] 0.04 | [20] -0.002

PTPN23 (UniProt Q9H3S7)
inactive: [1] 0.017 | [2] -0.029 | [3] 0.016 | [4] -0.01 | [5] -0.023 | [6] 0.008 | [7] -0.028 | [8] -0.013 | [9] -0.003 | [10] -0.004 | [11] 0.024 | [12] 0.007 | [13] 0.029 | [14] 0.007 | [15] -0.019 | [16] -0.014 | [17] 0.01 | [18] -0.015 | [19] 0.009 | [20] 0.012
